The campaign covered roughly 10,000 compounds. About 320 (3.2%) were called active. The sample as a whole holds a higher share of actives than the screen did. Unmarked numbers belong to inactive results. Rule as the data show it: active = CPE inhibition mostly above about 9.1% (no sharp cut-off); inactive = mostly below about 7.2%.

The experiment is described as follows: Dengue virus cytopathic effect inhibitors, cell-based, CPE readout, HTS (AID 540333). As to conditions: Dengue virus CPE inhibition in host cells, at 20 µM; hits give high values. In general terms: Damage to the host cells serves as the signal in cytopathic effect assays.
For `c1ccc(-c2[nH]c(-c3ccccc3)[n+](CC3CO3)c2-c2ccccc2)cc1` (stereo not given), the CPE inhibition is 16.7% (active).

With `CN(C)S(=O)(=O)c1cc(NC(=O)COC(=O)Cc2ccccc2)ccc1Cl`, the CPE inhibition entry was “inactive”. The result for `CCOC(=O)CCCCCNC(=O)c1c(O)[nH]c(=O)[nH]c1=O` reads “inactive”; that for `COc1ccc(/C=C/C(=O)c2c(O)n(CCC3=CCCCC3)c(=O)[nH]c2=O)cc1`, 9.38% (active); that for `COC(=O)C1=C(c2ccc(F)cc2F)C[C@@H]2CC[C@H]1N2C(=O)NC(C)C`, “inactive”. With `O=C(N/N=C/c1c(O)n(CCC2=CCCCC2)c(=O)[nH]c1=O)c1ccccc1` the figure was 0.065%; with `O=C(N/N=C/c1c(O)n(CCc2ccccc2)c(=O)[nH]c1=O)c1ccncc1`, 0.65%.

Consider `COC(=O)C1=C(c2ccc3ccccc3c2)C[C@@H]2CC[C@H]1N2C(=O)NC1Cc2ccccc2C1`, for which the CPE inhibition was 6.91%. The result for `CCCNC(=O)N1[C@H]2CC[C@@H]1C(C(=O)OC)=C(c1cc3ccccc3o1)C2` reads 4.1%; that for `Cc1c(C(c2ccc(O)cc2)c2c(O)c3ccccc3oc2=O)c(=O)n(-c2ccccc2)n1C` (stereo not given), 0.205%; that for `CN1c2ccc([N+](=O)[O-])cc2CC2(C(=O)NC(=O)N(c3ccccc3)C2=O)C1c1ccccc1` (stereo not given), 15.4% (active).

In the case of `C/C(=N\Nc1ccccc1)c1c(O)n(Cc2ccccc2)c(=O)[nH]c1=O`, the CPE inhibition entry is “inactive”.

`CC(ON1CC1(C(F)(F)F)C(F)(F)F)(C(N)=O)C(N)=O` (stereo not given): the CPE inhibition was 0.53%. As for `COC(=O)C1=C(c2cc3ccccc3o2)C[C@@H]2CC[C@H]1N2C`, the CPE inhibition is 0.83%. Turning to `O=C1CN=C(c2ccccc2)c2cc(Br)ccc2N1Cc1cc(=O)n2ccccc2n1`, the CPE inhibition was 0.155%. The result for `COC(=O)C1=C(c2ccc(F)cc2F)C[C@@H]2CC[C@H]1N2C(=O)NCCOc1ccccc1Cl` reads 3.74%; that for `CCCc1nc2ccc(Br)cc2c(=O)n1-c1ccc([N+](=O)[O-])c(C(F)(F)F)c1`, 0.98%. The result for `CN1C(=O)C(=Cc2ccc(N3CCOCC3)o2)C(=O)N(C)C1=O` reads “inactive”; that for `N#CC(C#N)=Cc1ccc(-c2ccccc2F)o1`, 12.6% (active); that for `O=C(/C=C/c1ccc2c(c1)OCO2)c1c(O)n(CCC2=CCCCC2)c(=O)[nH]c1=O`, 4.09%. With `Cc1ccc(-n2c(O)c(/C=N/N3CCOCC3)c(=O)[nH]c2=S)cc1` the figure was 0.115%; with `COC(=O)C1=C(c2ccc(C(C)=O)cc2)C[C@@H]2CC[C@H]1N2C(=O)N1CCCCC1`, “inactive”.

Consider `COC(=O)C1=C(c2cc3ccccc3o2)C[C@@H]2CC[C@H]1N2C(=O)NCc1cccc2ccccc12`, for which the CPE inhibition was 16.2% (active). For the compound `Cc1ccc(CN2C(=O)CN=C(c3ccccc3)c3ccccc32)cc1`, the CPE inhibition is 9.14% (active). With `CCC(=NCCC(c1ccccc1)c1ccccc1)c1c(O)[nH]c(=O)[nH]c1=O` the figure was 2.3%. For `CC(C)N1C(=O)NC(=O)C2(Cc3cc([N+](=O)[O-])ccc3N(C)C2c2ccccc2)C1=O` (stereo not given), the CPE inhibition is 1.19%. With `O=C(Nc1ccccc1)c1c(O)[nH]c(=O)[nH]c1=O` the entry was “inactive”; with `O=C(NCCCN1CCOCC1)C(Cl)(Cl)Cl`, “inactive”; with `CN1c2ccc([N+](=O)[O-])cc2CC2(C(=O)NC(=O)NC2=O)C1c1ccccc1` (stereo not given), “inactive”. For the compound `COC(=O)C1=C(c2ccc(S(C)(=O)=O)cc2)C[C@@H]2CC[C@H]1N2C(=O)NCc1ccc(C(F)(F)F)cc1`, the CPE inhibition was 0.31%.

(Values after PubChem BioAssay AID540333 (Southern Research Specialized Biocontainment Screening …, 2011).)
